Measured values reported in ChEMBL document CHEMBL1961873, “Compounds: GSK PKIS; Assays: Nanosyn kinase panel” (2012).

What was measured:
[1] = molecular target: T1, Inhibitor of nuclear factor kappa-B kinase subunit epsilon (Homo sapiens) (UniProt Q14164); conditions: at 1 µM;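 also: reported values are averaged percent inhibition figures against human IKKε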
T1 sequence (whole entry): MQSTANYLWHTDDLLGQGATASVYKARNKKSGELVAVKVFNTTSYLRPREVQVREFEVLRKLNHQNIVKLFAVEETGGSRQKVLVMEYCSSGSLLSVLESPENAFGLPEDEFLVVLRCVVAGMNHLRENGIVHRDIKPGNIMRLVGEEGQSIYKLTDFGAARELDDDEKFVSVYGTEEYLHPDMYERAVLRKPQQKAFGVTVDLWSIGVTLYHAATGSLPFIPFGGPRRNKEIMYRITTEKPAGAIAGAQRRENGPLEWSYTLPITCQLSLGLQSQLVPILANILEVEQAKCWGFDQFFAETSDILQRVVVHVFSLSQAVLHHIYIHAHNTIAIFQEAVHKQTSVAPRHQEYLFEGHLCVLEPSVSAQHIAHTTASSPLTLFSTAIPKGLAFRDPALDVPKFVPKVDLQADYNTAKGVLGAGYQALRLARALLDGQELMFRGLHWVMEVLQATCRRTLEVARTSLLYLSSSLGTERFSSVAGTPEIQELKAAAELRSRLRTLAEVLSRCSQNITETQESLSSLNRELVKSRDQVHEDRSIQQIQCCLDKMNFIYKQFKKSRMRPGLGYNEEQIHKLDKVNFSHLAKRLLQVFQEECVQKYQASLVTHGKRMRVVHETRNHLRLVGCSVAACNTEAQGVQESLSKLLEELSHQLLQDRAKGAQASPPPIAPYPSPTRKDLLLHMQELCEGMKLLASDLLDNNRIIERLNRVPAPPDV

[2] = molecular target: T2, Serine/threonine-protein kinase Nek1 (Homo sapiens) (UniProt Q96PY6); conditions: at 0.1 µM
T2 sequence (whole entry): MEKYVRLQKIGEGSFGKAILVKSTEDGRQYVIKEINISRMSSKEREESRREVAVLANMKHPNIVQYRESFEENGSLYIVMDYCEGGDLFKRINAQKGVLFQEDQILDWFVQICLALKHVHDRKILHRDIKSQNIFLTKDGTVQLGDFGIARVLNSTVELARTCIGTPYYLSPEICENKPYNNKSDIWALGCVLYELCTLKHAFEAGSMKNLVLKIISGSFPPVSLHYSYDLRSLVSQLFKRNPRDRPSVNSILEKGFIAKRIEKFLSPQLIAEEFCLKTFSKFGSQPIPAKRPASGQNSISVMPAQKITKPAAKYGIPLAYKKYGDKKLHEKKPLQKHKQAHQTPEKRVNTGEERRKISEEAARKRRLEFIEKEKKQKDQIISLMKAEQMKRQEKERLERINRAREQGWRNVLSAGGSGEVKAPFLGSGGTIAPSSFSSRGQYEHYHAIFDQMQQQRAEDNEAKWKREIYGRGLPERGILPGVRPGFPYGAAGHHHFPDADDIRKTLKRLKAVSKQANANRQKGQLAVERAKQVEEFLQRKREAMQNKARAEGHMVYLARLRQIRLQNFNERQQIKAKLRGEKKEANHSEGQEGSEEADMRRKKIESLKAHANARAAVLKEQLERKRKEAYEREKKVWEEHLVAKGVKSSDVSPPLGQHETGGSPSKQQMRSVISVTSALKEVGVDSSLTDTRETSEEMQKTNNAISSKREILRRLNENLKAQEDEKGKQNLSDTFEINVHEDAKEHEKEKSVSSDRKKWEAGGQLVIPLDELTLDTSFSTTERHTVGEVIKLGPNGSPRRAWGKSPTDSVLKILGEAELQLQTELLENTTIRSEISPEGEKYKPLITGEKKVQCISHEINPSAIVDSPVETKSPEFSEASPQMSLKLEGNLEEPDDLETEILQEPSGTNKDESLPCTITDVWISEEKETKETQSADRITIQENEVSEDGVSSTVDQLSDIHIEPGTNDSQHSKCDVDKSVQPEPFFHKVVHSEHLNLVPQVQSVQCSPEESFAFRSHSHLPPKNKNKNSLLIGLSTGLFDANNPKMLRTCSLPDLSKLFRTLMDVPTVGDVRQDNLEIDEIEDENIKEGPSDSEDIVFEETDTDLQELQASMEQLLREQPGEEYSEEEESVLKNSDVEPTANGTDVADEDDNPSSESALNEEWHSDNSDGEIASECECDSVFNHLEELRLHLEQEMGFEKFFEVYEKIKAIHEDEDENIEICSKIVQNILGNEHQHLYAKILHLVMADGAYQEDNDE

[3] = molecular target: T2, Serine/threonine-protein kinase Nek1 (Homo sapiens); conditions: at 1 µM
[4] = molecular target: T3, Serine/threonine-protein kinase Nek2 (Homo sapiens) (UniProt P51955); conditions: at 0.1 µM
T3 sequence (whole entry): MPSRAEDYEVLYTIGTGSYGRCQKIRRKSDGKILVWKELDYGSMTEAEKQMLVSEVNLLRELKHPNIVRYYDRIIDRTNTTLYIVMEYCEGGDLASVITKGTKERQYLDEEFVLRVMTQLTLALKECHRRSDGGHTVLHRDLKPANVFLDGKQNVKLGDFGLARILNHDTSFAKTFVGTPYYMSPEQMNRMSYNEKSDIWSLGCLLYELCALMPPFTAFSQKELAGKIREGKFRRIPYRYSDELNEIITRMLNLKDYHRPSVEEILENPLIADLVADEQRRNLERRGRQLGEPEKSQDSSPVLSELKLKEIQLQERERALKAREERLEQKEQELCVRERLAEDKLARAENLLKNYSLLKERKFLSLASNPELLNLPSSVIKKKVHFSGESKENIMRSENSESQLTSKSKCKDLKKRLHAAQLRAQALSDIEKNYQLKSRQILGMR

[5] = molecular target: T3, Serine/threonine-protein kinase Nek2 (Homo sapiens); conditions: at 1 µM
[6] = molecular target: Serine/threonine-protein kinase Nek6 (Homo sapiens) (UniProt Q9HC98); conditions: at 0.1 µM
[7] = molecular target: Serine/threonine-protein kinase Nek6 (Homo sapiens) (UniProt Q9HC98); conditions: at 1 µM
[8] = molecular target: Serine/threonine-protein kinase Nek7 (Homo sapiens) (UniProt Q8TDX7); conditions: at 0.1 µM
[9] = molecular target: Serine/threonine-protein kinase Nek7 (Homo sapiens) (UniProt Q8TDX7); conditions: at 1 µM
[10] = molecular target: T4, Serine/threonine-protein kinase Nek9 (Homo sapiens) (UniProt Q8TD19); conditions: at 0.1 µM
T4 sequence (whole entry): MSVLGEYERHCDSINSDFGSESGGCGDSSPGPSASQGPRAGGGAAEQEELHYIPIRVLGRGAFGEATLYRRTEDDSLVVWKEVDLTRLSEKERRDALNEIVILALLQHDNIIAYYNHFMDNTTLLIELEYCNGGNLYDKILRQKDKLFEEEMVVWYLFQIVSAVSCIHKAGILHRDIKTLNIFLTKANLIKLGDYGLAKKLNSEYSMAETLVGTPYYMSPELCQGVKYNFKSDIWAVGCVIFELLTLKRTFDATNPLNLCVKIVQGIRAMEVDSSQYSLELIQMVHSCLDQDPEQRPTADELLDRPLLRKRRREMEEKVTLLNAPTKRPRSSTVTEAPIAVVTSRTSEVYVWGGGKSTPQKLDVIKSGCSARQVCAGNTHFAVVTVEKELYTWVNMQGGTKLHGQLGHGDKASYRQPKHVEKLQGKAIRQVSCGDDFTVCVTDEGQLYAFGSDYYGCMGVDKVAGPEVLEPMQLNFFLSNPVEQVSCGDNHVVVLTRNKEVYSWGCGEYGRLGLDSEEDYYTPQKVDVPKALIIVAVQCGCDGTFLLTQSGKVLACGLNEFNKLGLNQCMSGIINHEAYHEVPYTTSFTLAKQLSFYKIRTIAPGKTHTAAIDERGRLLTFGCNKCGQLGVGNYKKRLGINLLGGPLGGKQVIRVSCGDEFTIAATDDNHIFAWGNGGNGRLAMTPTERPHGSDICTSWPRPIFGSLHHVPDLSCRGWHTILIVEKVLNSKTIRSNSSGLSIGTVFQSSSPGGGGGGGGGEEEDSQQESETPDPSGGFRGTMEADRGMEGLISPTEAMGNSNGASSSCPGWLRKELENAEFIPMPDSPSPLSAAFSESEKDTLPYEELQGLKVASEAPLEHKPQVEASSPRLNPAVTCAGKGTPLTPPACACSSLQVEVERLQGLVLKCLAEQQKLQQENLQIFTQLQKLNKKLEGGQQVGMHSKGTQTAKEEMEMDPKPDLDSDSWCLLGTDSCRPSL

[11] = molecular target: T4, Serine/threonine-protein kinase Nek9 (Homo sapiens); conditions: at 1 µM
[12] = molecular target: Serine/threonine-protein kinase PLK1 (Homo sapiens) (UniProt P53350); conditions: at 0.1 µM
[13] = molecular target: Serine/threonine-protein kinase PLK1 (Homo sapiens) (UniProt P53350); conditions: at 1 µM
[14] = molecular target: T5, Dual specificity protein kinase TTK (Homo sapiens) (UniProt P33981); conditions: at 0.1 µM
T5 sequence (whole entry): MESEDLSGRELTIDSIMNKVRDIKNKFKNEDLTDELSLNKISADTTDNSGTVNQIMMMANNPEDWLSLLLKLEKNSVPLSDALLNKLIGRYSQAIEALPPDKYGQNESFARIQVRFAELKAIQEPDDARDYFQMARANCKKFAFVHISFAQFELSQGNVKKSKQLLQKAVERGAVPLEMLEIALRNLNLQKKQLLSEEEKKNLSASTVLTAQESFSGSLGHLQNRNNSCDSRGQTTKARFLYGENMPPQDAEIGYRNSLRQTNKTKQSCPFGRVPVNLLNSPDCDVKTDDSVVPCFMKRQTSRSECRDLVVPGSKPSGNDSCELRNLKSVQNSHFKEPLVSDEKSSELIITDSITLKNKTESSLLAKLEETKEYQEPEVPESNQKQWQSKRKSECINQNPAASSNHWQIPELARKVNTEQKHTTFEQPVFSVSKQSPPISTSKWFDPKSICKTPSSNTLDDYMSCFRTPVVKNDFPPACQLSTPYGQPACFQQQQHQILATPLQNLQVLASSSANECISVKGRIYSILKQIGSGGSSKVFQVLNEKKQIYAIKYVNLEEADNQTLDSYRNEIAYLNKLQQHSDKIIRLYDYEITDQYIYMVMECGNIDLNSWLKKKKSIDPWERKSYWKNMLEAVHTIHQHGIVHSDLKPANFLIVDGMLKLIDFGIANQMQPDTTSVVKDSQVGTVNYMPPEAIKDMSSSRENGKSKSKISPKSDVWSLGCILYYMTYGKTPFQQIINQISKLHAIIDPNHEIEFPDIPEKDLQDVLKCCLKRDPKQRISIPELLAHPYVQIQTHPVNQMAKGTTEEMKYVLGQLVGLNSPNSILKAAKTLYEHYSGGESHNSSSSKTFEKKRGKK

[15] = test system: T6, Receptor-type tyrosine-protein kinase FLT3 (Homo sapiens), P36888 [D835Y]; conditions: at 1 µM
T6 sequence (whole entry): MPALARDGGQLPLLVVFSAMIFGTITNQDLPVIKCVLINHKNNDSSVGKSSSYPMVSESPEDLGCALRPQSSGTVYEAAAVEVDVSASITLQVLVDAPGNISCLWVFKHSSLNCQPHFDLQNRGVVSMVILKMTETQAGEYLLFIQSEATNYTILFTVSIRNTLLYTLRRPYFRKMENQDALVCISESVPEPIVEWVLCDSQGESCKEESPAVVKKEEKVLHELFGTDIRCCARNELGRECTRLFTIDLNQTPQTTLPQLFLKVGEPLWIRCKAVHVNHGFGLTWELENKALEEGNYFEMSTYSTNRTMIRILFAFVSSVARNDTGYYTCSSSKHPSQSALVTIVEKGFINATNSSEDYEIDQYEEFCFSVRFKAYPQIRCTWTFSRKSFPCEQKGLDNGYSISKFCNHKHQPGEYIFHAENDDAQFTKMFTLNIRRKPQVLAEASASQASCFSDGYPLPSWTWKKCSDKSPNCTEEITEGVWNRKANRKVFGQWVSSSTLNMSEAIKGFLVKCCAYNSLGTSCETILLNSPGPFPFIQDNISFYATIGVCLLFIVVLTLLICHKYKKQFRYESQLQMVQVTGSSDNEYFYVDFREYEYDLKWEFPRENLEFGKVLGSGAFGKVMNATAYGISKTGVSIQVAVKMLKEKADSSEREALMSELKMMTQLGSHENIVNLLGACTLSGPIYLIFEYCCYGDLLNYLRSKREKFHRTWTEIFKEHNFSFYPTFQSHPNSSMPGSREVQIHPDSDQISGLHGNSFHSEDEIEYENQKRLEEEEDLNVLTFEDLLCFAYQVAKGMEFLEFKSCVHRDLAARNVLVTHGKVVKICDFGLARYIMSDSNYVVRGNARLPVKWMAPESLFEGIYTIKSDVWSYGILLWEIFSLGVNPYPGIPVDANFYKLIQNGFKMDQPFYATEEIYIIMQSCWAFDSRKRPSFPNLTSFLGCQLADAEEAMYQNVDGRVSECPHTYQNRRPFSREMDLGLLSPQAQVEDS

[16] = molecular target: Vascular endothelial growth factor receptor 3 (Homo sapiens) (UniProt P35916); conditions: at 0.1 µM
[17] = molecular target: Vascular endothelial growth factor receptor 3 (Homo sapiens) (UniProt P35916); conditions: at 1 µM
[18] = molecular target: Macrophage colony-stimulating factor 1 receptor (Homo sapiens) (UniProt P07333); conditions: at 0.1 µM
[19] = molecular target: Macrophage colony-stimulating factor 1 receptor (Homo sapiens) (UniProt P07333); conditions: at 1 µM
[20] = molecular target: Tyrosine-protein kinase Fyn (Homo sapiens) (UniProt P06241); conditions: at 0.1 µM
Chain of Tyrosine-protein kinase Fyn (Homo sapiens) (P06241 2-537 limits assumed): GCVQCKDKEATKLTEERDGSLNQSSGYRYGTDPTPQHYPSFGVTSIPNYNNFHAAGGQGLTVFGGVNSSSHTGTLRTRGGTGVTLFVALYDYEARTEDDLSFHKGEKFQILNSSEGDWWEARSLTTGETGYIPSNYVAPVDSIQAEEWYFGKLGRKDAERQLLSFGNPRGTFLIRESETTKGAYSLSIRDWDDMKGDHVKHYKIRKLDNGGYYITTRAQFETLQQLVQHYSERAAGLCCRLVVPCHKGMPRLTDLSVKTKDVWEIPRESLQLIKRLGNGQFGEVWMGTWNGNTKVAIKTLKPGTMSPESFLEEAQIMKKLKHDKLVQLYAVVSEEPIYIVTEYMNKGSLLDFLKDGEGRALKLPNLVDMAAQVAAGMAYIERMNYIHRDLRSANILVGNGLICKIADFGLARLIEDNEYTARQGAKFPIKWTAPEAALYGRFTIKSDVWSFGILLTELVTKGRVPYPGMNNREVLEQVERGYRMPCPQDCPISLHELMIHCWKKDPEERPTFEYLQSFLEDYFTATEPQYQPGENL

Chain of Serine/threonine-protein kinase Nek7 (Homo sapiens) (Q8TDX7 whole entry, looked up): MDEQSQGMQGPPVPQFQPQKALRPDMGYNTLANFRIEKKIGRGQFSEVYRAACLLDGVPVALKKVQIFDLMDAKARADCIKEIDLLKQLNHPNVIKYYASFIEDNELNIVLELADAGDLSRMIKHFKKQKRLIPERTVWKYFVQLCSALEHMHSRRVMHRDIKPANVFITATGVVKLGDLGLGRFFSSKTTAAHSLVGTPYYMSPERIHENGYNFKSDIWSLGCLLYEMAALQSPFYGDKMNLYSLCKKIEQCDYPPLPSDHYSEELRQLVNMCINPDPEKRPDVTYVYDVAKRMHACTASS
Chain of Serine/threonine-protein kinase Nek6 (Homo sapiens) (Q9HC98 whole entry): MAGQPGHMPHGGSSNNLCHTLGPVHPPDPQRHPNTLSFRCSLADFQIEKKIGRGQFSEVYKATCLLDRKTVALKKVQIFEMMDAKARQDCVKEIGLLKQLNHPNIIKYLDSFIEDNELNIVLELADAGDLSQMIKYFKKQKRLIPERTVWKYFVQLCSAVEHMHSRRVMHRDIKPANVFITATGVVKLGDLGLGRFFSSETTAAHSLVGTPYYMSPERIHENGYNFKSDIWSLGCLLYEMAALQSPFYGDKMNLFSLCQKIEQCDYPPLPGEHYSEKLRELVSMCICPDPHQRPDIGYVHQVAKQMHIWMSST
Chain of Serine/threonine-protein kinase PLK1 (Homo sapiens) (P53350 whole entry): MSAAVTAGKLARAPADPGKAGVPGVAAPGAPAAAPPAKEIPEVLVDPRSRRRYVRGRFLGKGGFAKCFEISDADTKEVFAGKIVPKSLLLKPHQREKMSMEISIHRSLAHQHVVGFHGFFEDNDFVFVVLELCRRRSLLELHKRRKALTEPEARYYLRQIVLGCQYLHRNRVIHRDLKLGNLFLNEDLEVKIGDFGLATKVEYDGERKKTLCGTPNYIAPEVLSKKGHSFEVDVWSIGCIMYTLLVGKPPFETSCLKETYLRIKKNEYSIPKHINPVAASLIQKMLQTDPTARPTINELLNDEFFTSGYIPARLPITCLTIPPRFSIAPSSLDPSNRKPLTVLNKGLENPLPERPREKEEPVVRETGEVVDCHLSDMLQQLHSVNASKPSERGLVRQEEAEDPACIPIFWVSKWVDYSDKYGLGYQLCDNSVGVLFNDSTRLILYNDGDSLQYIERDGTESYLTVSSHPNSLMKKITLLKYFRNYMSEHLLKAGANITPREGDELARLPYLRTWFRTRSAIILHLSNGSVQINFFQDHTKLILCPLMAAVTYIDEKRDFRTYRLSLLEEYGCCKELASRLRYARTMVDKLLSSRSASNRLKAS
Chain of Macrophage colony-stimulating factor 1 receptor (Homo sapiens) (P07333 whole entry): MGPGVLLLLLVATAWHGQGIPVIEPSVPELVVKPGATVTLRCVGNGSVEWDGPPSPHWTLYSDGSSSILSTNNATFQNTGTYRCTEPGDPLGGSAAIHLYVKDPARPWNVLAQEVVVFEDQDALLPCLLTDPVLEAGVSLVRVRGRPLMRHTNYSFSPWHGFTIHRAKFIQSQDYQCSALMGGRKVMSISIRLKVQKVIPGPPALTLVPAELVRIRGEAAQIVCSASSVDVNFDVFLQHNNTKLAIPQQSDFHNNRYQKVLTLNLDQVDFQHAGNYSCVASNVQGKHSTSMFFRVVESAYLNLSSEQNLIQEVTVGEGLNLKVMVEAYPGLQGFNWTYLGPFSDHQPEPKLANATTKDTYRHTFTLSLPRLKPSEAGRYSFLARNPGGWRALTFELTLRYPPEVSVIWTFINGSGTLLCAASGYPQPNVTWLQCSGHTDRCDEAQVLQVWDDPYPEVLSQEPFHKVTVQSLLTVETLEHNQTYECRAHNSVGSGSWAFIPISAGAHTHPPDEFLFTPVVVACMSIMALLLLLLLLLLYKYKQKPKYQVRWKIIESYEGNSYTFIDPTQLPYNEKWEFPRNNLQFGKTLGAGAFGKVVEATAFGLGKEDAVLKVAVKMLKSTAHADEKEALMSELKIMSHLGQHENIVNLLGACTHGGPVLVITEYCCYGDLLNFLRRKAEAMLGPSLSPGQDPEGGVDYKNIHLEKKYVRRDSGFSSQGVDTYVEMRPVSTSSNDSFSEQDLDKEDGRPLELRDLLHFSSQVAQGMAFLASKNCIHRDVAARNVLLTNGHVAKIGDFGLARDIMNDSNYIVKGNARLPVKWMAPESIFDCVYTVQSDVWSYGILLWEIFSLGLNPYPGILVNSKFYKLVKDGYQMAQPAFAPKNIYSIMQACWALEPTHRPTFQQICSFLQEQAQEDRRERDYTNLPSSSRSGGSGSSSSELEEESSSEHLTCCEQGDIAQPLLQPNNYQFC
Chain of Vascular endothelial growth factor receptor 3 (Homo sapiens) (P35916 whole entry): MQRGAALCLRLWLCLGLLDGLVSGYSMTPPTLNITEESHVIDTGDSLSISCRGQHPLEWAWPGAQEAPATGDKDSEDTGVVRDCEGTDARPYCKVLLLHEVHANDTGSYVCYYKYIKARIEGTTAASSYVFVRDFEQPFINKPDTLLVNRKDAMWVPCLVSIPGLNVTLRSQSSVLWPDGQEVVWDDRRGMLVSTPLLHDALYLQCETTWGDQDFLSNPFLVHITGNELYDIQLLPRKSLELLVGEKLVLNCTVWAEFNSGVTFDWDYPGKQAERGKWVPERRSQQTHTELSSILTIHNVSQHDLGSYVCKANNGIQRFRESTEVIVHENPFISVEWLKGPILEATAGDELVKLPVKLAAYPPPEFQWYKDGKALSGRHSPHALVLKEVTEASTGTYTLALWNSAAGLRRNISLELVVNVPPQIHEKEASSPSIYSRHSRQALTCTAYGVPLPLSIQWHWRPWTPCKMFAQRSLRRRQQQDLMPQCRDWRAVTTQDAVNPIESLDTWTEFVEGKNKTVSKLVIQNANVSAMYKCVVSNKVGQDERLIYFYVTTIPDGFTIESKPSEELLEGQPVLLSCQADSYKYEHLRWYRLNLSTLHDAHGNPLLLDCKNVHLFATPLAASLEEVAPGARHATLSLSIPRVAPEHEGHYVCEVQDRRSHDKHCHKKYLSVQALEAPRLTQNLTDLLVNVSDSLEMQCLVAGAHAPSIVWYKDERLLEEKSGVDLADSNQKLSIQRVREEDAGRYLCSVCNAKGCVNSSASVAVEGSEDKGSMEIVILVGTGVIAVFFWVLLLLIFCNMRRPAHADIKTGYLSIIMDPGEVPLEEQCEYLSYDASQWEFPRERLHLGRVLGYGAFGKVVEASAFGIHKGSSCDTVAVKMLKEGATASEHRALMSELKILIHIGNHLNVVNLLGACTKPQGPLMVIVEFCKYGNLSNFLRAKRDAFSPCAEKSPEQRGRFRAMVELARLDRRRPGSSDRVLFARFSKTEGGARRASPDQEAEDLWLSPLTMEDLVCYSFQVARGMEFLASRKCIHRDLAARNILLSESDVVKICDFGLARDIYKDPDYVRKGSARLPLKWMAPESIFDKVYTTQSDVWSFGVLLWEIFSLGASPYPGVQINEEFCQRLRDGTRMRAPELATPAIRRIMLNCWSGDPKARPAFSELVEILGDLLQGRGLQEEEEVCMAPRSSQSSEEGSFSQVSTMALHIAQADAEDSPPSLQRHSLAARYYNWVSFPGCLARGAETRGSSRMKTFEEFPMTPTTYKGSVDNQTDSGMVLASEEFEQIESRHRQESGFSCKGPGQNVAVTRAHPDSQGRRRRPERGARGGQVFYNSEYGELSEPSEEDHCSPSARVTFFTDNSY

Compound	inhibition [1] [%]	inhibition [2] [%]	inhibition [3] [%]	inhibition [4] [%]	inhibition [5] [%]	inhibition [6] [%]	inhibition [7] [%]	inhibition [8] [%]	inhibition [9] [%]	inhibition [10] [%]	inhibition [11] [%]	inhibition [12] [%]	inhibition [13] [%]	inhibition [14] [%]	inhibition [15] [%]	inhibition [16] [%]	inhibition [17] [%]	inhibition [18] [%]	inhibition [19] [%]	inhibition [20] [%]
Nc1nccc(-c2c(-c3ccc(F)cc3)ncn2C2CCC(O)CC2)n1 (stereo not given)	-2.64	-1.36	0.03	-2.37	-3.67	-4.15	-1.66	-2.24	-4.78	2.41	-1.68	-2.32	-1.2	-4.27	0.98	1.39	-0.22	2.19	14.7	1.57
Cc1ccc(C(=O)NC(C)C)cc1-c1ccc(C(=O)NCC2CC2)cc1	-4.16	-1.29	-1.39	-3.14	-3.6	-3.09	-3.72	-6.3	-4.59	3.16	4.93	-2.88	0.01	-5.71	5.33	1.2	2.58	-3.16	0.94	-0.23
